Measurements reported in PubChem BioAssay (Tox21).
Where “and” joins values, the source holds several entries; their conditions need not be identical. Identical values can stand only once. Inconclusive results are not listed. Calls of active or inactive are those of the source. Unless noted, calls come from the whole dose curve; as a rule, active = well fitted curve in the direction sought with a large enough effect in the repeat runs; inconclusive = weak or mixed curves; inactive = no such curve, though single readings can be large; an effect the other way counts as inactive or inconclusive.

Assays:
[1] = qHTS assay to identify small molecule antagonists of the peroxisome proliferator-activated receptor delta (PPARd) signaling pathway - cell viability counter screen (AID 743213); note: nearly all actives have a fitted effect of over 50% in size; note: potency is the fitted concentration of half-maximal effect
Summary of the method: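 PPARd-bla HEK293H cells were treated with compounds plus agonist L165041 (300 nM final) for 17 h at 37 C. Viability was then read in the same wells by CellTiter-Glo luminescence after 30 min at room temperature.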

[2] = molecular target: Peroxisome proliferator-activated receptor delta (Homo sapiens) (UniProt Q03181); test: qHTS assay to identify small molecule antagonists of the peroxisome proliferator-activated receptor delta (PPARd) signaling pathway (AID 743215; active = well fitted inhibition curve with a large enough effect in the signal ratio in the repeat runs, not every such curve was filed as active; the % refers to the signal ratio;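 note: cells stimulated with agonist L165041 at 300 nM final during compound exposure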; note: potency is the fitted concentration of half-maximal effect)
Chain of Peroxisome proliferator-activated receptor delta (Homo sapiens) (Q03181 whole entry, looked up): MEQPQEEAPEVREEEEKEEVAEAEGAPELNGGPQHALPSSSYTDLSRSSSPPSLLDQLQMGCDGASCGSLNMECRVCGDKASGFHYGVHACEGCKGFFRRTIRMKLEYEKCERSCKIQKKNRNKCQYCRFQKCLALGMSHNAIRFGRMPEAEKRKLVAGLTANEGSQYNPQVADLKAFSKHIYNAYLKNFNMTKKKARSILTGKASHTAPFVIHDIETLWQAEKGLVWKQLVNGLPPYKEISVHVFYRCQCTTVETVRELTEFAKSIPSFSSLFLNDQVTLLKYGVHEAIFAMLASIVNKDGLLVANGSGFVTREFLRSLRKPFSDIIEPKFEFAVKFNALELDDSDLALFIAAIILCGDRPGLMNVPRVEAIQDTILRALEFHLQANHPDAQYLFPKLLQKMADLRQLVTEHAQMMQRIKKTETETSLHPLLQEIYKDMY
Summary of the method: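 HEK293H GeneBLAzer PPARd UAS-bla reporter cells; cpd + L165041 300 nM final, 17 h 37 C; LiveBLAzer B/G FRET substrate 2 h RT; fluorescence intensity read-out. Antagonist mode.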

[3] = qHTS assay to identify small molecule agonists of the farnesoid-X-receptor (FXR) signaling pathway - cell viability counter screen (AID 743218); note: nearly all actives have a fitted effect of over 45% in size; note: potency is the fitted concentration of half-maximal effect
Summary of the method: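 Luminescence from CellTiter-Glo, read after 30 min at RT, reports viability of GeneBLAzer FXR-UAS-bla HEK 293T cells treated 16 h with compounds in the wells used for the beta-lactamase reporter.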

[4] = qHTS assay to identify small molecule antagonists of the farnesoid-X-receptor (FXR) signaling pathway - cell viability counter screen (AID 743221; active = well fitted cell-killing curve with a large enough effect in the repeat runs, not every such curve was filed as active; note: nearly all actives have a fitted effect of over 50% in size; note: potency is the fitted concentration of half-maximal effect)
Summary of the method: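 HEK 293T FXR-bla cells, 5 h pre-incubation; compound + CDCA 50 uM final, 16 h, 37 C; beta-lactamase FRET read first, then CellTiter-Glo luminescence, 30 min RT.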

[5] = molecular target: Vitamin D3 receptor (Homo sapiens) (UniProt P11473); test: qHTS assay to identify small molecule antagonists of the vitamin D receptor (VDR) signaling pathway (AID 743223; active = well fitted inhibition curve with a large enough effect in the signal ratio in the repeat runs, not every such curve was filed as active; the % refers to the signal ratio; note: potency is the fitted concentration of half-maximal effect)
Chain of Vitamin D3 receptor (Homo sapiens) (P11473 whole entry, looked up): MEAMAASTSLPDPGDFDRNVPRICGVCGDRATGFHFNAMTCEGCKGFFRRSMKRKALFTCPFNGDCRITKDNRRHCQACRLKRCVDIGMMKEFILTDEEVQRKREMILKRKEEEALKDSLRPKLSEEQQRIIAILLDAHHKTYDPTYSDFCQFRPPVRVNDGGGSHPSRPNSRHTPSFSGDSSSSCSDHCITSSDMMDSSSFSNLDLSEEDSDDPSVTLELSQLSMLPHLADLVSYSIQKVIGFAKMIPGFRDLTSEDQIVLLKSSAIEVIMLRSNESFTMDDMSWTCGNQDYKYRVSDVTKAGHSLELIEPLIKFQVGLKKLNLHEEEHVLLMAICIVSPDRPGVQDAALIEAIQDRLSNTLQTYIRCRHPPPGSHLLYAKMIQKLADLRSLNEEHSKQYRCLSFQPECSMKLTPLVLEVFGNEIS
Summary of the method: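 Beta-lactamase reporter read-out: FRET substrate fluorescence after 2 h at room temperature, following 16 h exposure of VDR-bla cells to test compound plus 3 nM (final) 1alpha,25-dihydroxyvitamin D3 agonist at 37C.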

[6] = qHTS assay to identify small molecule agonists of the vitamin D receptor (VDR) signaling pathway - cell viability counter screen (AID 743224); note: nearly all actives have a fitted effect of over 50% in size; note: potency is the fitted concentration of half-maximal effect
Summary of the method: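 Cytotoxicity counter screen: VDR-bla cells, 16 h compound exposure at 37C, 5% CO2; CellTiter-Glo luminescence, 30 min RT, same wells as bla read.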

[7] = qHTS assay to identify small molecule antagonists of the vitamin D receptor (VDR) signaling pathway - cell viability counter screen (AID 743225); note: nearly all actives have a fitted effect of over 50% in size; note: potency is the fitted concentration of half-maximal effect
Summary of the method: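 Viability counter screen run in the same wells as the beta-lactamase reporter assay: HEK 293T VDR-UAS-bla cells, 16 h compound exposure at 37C with 3 nM (final) 1-alpha,25-dihydroxyvitamin D3. CellTiter-Glo luminescence, 30 min, room temperature.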

[8] = molecular target: Bile acid receptor (Homo sapiens) (UniProt Q96RI1); test: qHTS assay to identify small molecule agonists of the farnesoid-X-receptor (FXR) signaling pathway (AID 743220; active = well fitted activation curve with a large enough effect in the signal ratio in the repeat runs, not every such curve was filed as active; the % refers to the signal ratio)
Chain of Bile acid receptor (Homo sapiens) (Q96RI1 whole entry, looked up): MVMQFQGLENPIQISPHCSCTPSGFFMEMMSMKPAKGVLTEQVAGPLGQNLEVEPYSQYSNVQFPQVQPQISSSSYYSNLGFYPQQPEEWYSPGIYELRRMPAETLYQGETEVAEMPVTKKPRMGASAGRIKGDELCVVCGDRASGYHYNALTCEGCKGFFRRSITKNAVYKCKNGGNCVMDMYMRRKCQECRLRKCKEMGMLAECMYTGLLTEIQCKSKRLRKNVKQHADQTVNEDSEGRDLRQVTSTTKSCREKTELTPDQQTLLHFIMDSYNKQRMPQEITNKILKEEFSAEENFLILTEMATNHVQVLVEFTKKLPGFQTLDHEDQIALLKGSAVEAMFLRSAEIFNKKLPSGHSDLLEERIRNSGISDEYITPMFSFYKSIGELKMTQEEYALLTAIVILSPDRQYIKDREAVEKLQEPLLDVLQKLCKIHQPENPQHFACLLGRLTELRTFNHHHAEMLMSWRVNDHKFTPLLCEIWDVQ
Summary of the method: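 FXR-UAS-bla HEK 293T cells carrying a UAS-driven beta-lactamase reporter were plated for 5 h at 37C/5% CO2, then exposed to DMSO-dissolved Tox21 10K compounds for 16 h at 37C. A LiveBLAzer B/G FRET substrate was loaded for 2 h at room temperature before fluorescence reading.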

[9] = molecular target: Vitamin D3 receptor (Homo sapiens) (UniProt P11473); test: qHTS assay to identify small molecule agonists of the vitamin D receptor (VDR) signaling pathway (AID 743222; calls by dose curve)
Summary of the method: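 Beta-lactamase reporter readout (LiveBLAzer B/G FRET, 2 h RT) in VDR-bla cells after 16 h compound treatment at 37C, 5% CO2; cells pre-incubated 4 h before pin transfer of DMSO solutions.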

Measured: Potency

Cn1cc(C2=C(c3cn(C4CCN(Cc5ccccn5)CC4)c4ccccc34)C(=O)NC2=O)c2ccccc21
active: [3] 16.8 µM
not listed: [8] | [9]
inactive: all other assays above

CCOc1cc(C(C)(C)C)ccc1C1COC(c2c(F)cccc2F)=N1 (centres undefined)
active: [1] 33.4 µM | [2] 29.7 µM | [3] 33.4 µM | [4] 29.7 µM | [6] 23.6 µM

CC1(c2ccc(Oc3ccccc3)cc2)OC(=O)N(Nc2ccccc2)C1=O (centres undefined)
active: [1] 43.9 µM | [2] 24.7 µM | [3] 39.1 µM | [6] 17.5 µM | [7] 39.1 µM

Nc1ccccc1C(=O)Oc1ccc2ccccc2c1
not listed: [2] | [8] | [9]
inactive: all other assays above

CCC[CH2][Sn]([CH2]CCC)([CH2]CCC)[O]C(=O)c1ccccc1
active: [1] 1.38 µM | [3] 0.616 µM | [4] 2.45 µM | [6] 0.692 µM

CCOC(=O)C1(c2ccccc2)CCN(CCC(C#N)(c2ccccc2)c2ccccc2)CC1
inactive: [1] | [3] | [8] | [4] | [6]

Cc1c(Cl)c(=O)oc2cc(OP(=O)(OCCCl)OCCCl)ccc12
inactive: [1] | [3] | [4] | [6] | [7]

CCCN(CCC)c1c([N+](=O)[O-])cc(S(N)(=O)=O)cc1[N+](=O)[O-]
active: [1] 37 µM | [2] 58.6 µM | [4] 52.2 µM | [6] 52.2 µM | [7] 11.7 µM

CN(C)C(=S)S
inactive: [5] | [7]
active: [1] 5.45 µM and 7.76 µM | [3] 0.386 µM | [4] 612 nM and 4.36 µM | [6] 50 µM and 1.09 µM and 9.77 µM

CN(C)C(=S)[S-].CN(C)C(=S)[S-].[Cu+2]
active: [1] 3.36 µM | [3] 0.946 µM | [4] 2.38 µM | [6] 1.5 µM

CC(=O)[O-].CC(=O)[O-].[Hg+2]
active: [1] 3.47 µM | [3] 1.1 µM | [4] 3.09 µM | [6] 1.74 µM

CCN
inactive: [1] | [3] | [4]

O=[N+]([O-])O.O=[N+]([O-])O.[Cd]
active: [1] 5.49 µM | [3] 12.3 µM | [4] 6.16 µM | [6] 1.74 µM | [7] 19.5 µM

O=C(CCl)Nc1ccccc1
active: [2] 17.4 µM | [6] 24.5 µM | [7] 49 µM
inactive: [1] | [3] | [8]

CCOC(=O)CC(=O)CCl
not listed: [2] | [5] | [8]
inactive: all other assays above

CN(C)[C@@H]1C(=O)C(C(N)=O)=C(O)[C@@]2(O)C(=O)C3=C(O)c4c(O)ccc(Cl)c4[C@@](C)(O)[C@H]3C[C@@H]12
inactive: [1] | [3] | [8] | [4] | [6]

Clc1ccc(-c2ccc(Cl)c(Cl)c2Cl)c(Cl)c1Cl
active: [3] 46.6 µM
not listed: [8]
inactive: all other assays above

N#CC(Cl)Cl
not listed: [2] | [8]
inactive: all other assays above

CCOCCOC(C)=O
inactive: [1] | [3] | [4] | [9]

C[C@H]1O[C@@H](O[C@H]2[C@@H](O)C[C@H](O[C@H]3[C@@H](O)C[C@H](O[C@H]4CC[C@@]5(C)[C@H](CC[C@@H]6[C@@H]5CC[C@]5(C)[C@@H](C7=CC(=O)OC7)CC[C@]65O)C4)O[C@@H]3C)O[C@@H]2C)C[C@H](O)[C@@H]1O
inactive: [8]
active: [1] 19.6 nM and 84.1 nM | [3] 0.0311 µM | [4] 0.0139 µM | [6] 15.6 nM and 106 nM | [7] 8.8 nM and 84.9 nM

CC(=O)O[C@H]1CC[C@@]2(C)C(=CC[C@@H]3[C@@H]2CC[C@]2(C)C(=O)CC[C@@H]32)C1
inactive: [1] | [3] | [4] | [6]

CN(C)S(=O)(=O)N(SC(F)(Cl)Cl)c1ccccc1
active: [1] 27.5 µM | [3] 38.9 µM | [4] 43.6 µM | [6] 15.5 µM

O=C(CBr)c1ccc(O)cc1
inactive: [1] | [3] | [4] | [9] | [7]

CC(=O)/C=C/c1ccc2c(c1)OCO2
active: [2] 43.9 µM
inactive: [1] | [3] | [4] | [6]

[Hg+2].[I-].[I-]
active: [1] 3.47 µM | [3] 3.09 µM | [4] 3.89 µM | [6] 1.55 µM | [7] 5.49 µM

N#C/C=C/C#N
active: [3] 51.3 µM
inactive: [1] | [2] | [4] | [5] | [6]

C[C@@H]1CC[C@@]2(OC1)O[C@H]1[C@@H](O)[C@H]3[C@@H]4CC[C@H]5C[C@@H](O[C@@H]6O[C@H](CO)[C@H](O[C@@H]7O[C@H](CO)[C@@H](O)[C@H](O[C@@H]8OC[C@@H](O)[C@H](O)[C@H]8O)[C@H]7O[C@@H]7O[C@H](CO)[C@@H](O)[C@H](O[C@@H]8O[C@H](CO)[C@@H](O)[C@H](O)[C@H]8O)[C@H]7O)[C@H](O)[C@H]6O)[C@H](O)C[C@]5(C)[C@H]4CC[C@]3(C)[C@H]1[C@@H]2C
active: [1] 4.63 µM | [3] 26.1 µM | [4] 23.2 µM | [5] 32.8 µM | [6] 8.24 µM
inactive: [9]

O=C(NC(=O)c1c(F)cccc1F)Nc1cc(Cl)c(OC(F)(F)C(F)F)c(Cl)c1
not listed: [5] | [8] | [9]
inactive: all other assays above

N#CNC#N
not listed: [2] | [7] | [8]
inactive: all other assays above

Oc1ccc(C2(c3ccc(O)cc3)c3ccccc3-c3ccccc32)cc1
active: [1] 13.8 µM | [2] 11 µM | [3] 54.9 µM
inactive: [9]

CCCCCCCCCCCCCCCCCCn1cc[n+](C)c1
active: [1] 7.72 µM | [2] 19.4 µM | [3] 48.7 µM | [4] 34.5 µM | [6] 9.72 µM | [7] 19.4 µM

ClC1=C(Cl)C2(Cl)C3C(Cl)C(Cl)CC3C1(Cl)C2(Cl)Cl (centres undefined)
inactive: [9]
active: [1] 49 µM | [3] 48.8 µM and 54.9 µM | [4] 61.6 µM | [6] 24.5 µM and 17.4 µM

CCCCCCCCCC[N+](C)(C)CCCCCCCCCC
active: [1] 19.5 µM | [3] 49 µM | [4] 54.9 µM | [5] 43.6 µM | [6] 19.5 µM | [7] 15.5 µM
